Measurements taken from PubChem BioAssay (NCI).
The panel holds about 83,000 compounds, 20% with a hit somewhere; the sample as a whole holds those more often.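 Assay: single dose, 48 h. Readout: percent growth (0 = no net growth; negative = cell death). Active: <10.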 A number with no mark means an inactive call. Activity calls are given as the source filed them.

Key:
Experiment in all cases: NCI-60 one-dose screen, 48 h (100 = growth as untreated, 0 = no growth, -100 = all killed)
Conditions in all cases: 10 µM unless noted
[1] = system: SR leukemia
[2] = system: RPMI-8226 leukemia
[3] = system: OVCAR-8 ovarian
[4] = system: OVCAR-5 ovarian
[5] = system: OVCAR-4 ovarian
[6] = system: SK-OV-3 ovarian
[7] = system: IGROV1 ovarian
[8] = system: OVCAR-3 ovarian
[9] = system: HS 578T breast
[10] = system: NCI/ADR-RES ovarian

Structure (SMILES) | growth [1] | growth [2] | growth [3] | growth [4] | growth [5] | growth [6] | growth [7] | growth [8] | growth [9] | growth [10]
CC(C)=CC(=O)N[C@H]1CC[C@]2(C)C3CC[C@]4(C)C(C(C)N(C)C)=CCC4C3CCC2[C@H]1O (stereo not given in full) | 30.2% | 5.55% (active) | 77.6% | 101% | 7.83% (active) | 115% | 51.3% | 31.2% | 57.1% | 71.6%
Cc1cc(N2CCN(CC(=O)Nc3ccc4c(ccn4Cc4ccccc4)c3)CC2)nc(N2CCOCC2)n1 | 107% | 67% | 68.2% | 97.9% | 84.4% | 81.9% | 76.8% | 89.3% | 82.8% | 79.4%
C=C(C)[C@@H]1CC[C@]2(COC3CCCCO3)CC[C@]3(C)[C@H](CC[C@@H]4[C@@]5(C)C=C(C=O)C(=O)C(C)(C)[C@@H]5CC[C@]43C)[C@@H]12 (stereo not given in full) | -5.54% (active) | -6.13% (active) | -39.2% (active) | -19% (active) | -34.7% (active) | -40% (active) | -64.8% (active) | -65.1% (active) | -24.3% (active) | 1.89% (active)
Cc1ccc(-c2nc(SCC(=O)N3CCN(c4cc5c(cc4F)c(=O)c(C(=O)O)cn5C4CC4)CC3)nc(Cl)c2C#N)cc1 | 103% | 104% | 106% | 96.4% | 108% | 89.2% | 97.4% | 109% | 104% | 102%
c1csc(-c2cn3nc(-c4c[nH]c5ccccc45)sc3n2)c1 | 14.5% | 17.1% | 29.2% | 37.1% | 45% | 26.4% | 30.6% | -7.97% (active) |  | 12%
CCCCCCCCn1ccc2cc(NC(=O)CN=[N+]=[N-])ccc21 | 100% | 99.2% | 96.9% | 98.2% | 103% | 111% | 87.2% | 96% | 101% | 116%
CCn1cc(C(=O)N/N=C/c2ccccc2)c(=O)c2cc(F)c(N3CCNC(C)C3)c(F)c21 (stereo not given) | -14.6% (active) | -42.4% (active) | 28.4% | 67% | 70.7% | 104% | 58% | -75% (active) | 69.7% | 56%
COc1ccc2cc(-c3nc4ccc(C)cn4c3NCc3ccco3)c(=O)[nH]c2c1 | 31.5% | 62.3% | 78.5% | 70.8% | 69.3% | 78.1% | 63.4% | 89.4% | 65.3% | 68.7%
COC12C=C/C(=C(/C(=O)OCc3cncnc3)C(=O)CCCCCCCCC3(OC)C=C/C(=C(/C(=O)OCc4cncnc4)C(=O)CCCCCCCC1)O3)O2 | -36% (active) | -20.1% (active) | 9.06% (active) | -25.6% (active) | -4.86% (active) | 36.9% | -59.5% (active) | -57.8% (active) | 26.5% | 8.14% (active)
CC(C)(Sc1cc(C(C)(C)C)c(O)c(C(C)(C)C)c1)Sc1cc(C(C)(C)C)c(OC(=O)CCC(=O)O)c(C(C)(C)C)c1 | 78.6% | 30.3% | 41.3% | 87% | 67% | 80.3% | 55.9% | 46.8% | 67.4% | 61.5%
Nc1nc(N(Cc2ccccc2)c2ccccc2)c2cn[nH]c2n1 | 4.11% (active) | 58.5% | 80.3% | 100% | 78.6% | 95.6% | 80.7% | 76.7% | 58.2% | 59.9%
COCCn1cc(-c2csc(-c3c[nH]c4ccc(F)cc34)n2)c2cccnc21 | 9.53% (active) | 21.4% | 34% | 60.9% | 37.6% | 49.7% | 42% | 15.2% | 52.2% | 7.39% (active)
N=C(N)c1ccc(-c2ccc(-c3ccccc3)o2)o1 | -15% (active) | 9.58% (active) | 34.4% | 72.8% | 63.1% | 45.9% | 45.3% | 17% | 45.6% | 36.3%
CC1(C)N=C(N)N=C(N)N1c1ccc(S(=O)(=O)Nc2nccs2)cc1 | 104% | 108% | 104% | 91.9% | 104% | 102% | 100% | 107% |  | 106%
CC(C)NS(=O)(=O)/N=C1\NC(=O)NC1=C(Cl)Cl | 19.7% | 91.1% | 96.2% | 115% | 106% | 102% | 97.1% | 98.5% | 97.9% | 98.5%
COc1cccc(CNc2c3ccccc3nc3ccccc23)c1OC | 17.5% | 17% | 39.2% | 43% | 36.6% | 66% | 23.2% | 65.1% | 64.3% | 33.2%
COC(=O)c1c2c(c(C)[n+]([O-])c1C)C(=O)C(NCc1ccccc1)=CC2=O | 61.4% | 37.3% | 5.27% (active) | 39.5% | -78.7% (active) | 88.8% | 8.63% (active) | 0.759% (active) |  | 2.6% (active)
Nc1nc2ccccc2c2c(=O)c3cc(Cl)ccc3sc12 | 94.8% | 102% | 99.2% | 97.9% | 87.9% | 79.8% | 90.2% | -22.8% (active) |  | 108%
N#Cc1c(-c2ccccc2)nc2c(c(-c3ccccc3)nn2-c2ccccc2)c1-c1ccc(N2CCCCC2)cc1 | 114% | 107% | 98.4% | 102% | 105% | 104% | 104% | 111% | 109% | 100%
Clc1ccc(-c2cc(-c3ccccc3)nc(N3CCN(CCCNc4ccnc5cc(Cl)ccc45)CC3)n2)cc1 | 5.44% (active) | 4.72% (active) | -47.5% (active) | 33.5% | 9.85% (active) | 106% | -62.4% (active) | -47.9% (active) |  | 36%
COc1ccc(C(c2cc(OC)c(OC)c(OC)c2)N2CCCCC2)cc1 (stereo not given) | 18.5% | 51.2% | 50.1% | 69.6% | 69.2% | 16.7% | 47.1% | 8.29% (active) | 16.6% | 24%
C/C=C1/CN(CCCCC)CC[C@H]1C(=O)c1cc2ccccc2[nH]1 | 98.4% | 94.9% | 91.7% | 96.3% | 86.6% | 83.3% | 98.5% | 94% |  | 93.6%
Nc1[nH]nc2nc(-c3ccccc3)n3c4ccccc4nc3c12 | 92.2% | 101% | 98.8% | 106% | 101% | 93% | 77.9% | 106% | 106% | 104%
Cn1cc(-c2nc3c(F)cc4[nH]ncc4c3c3c2CCCC3)c(C(F)(F)F)n1 | -30.9% (active) | -5.82% (active) | 39.4% | 65% | 73.8% | 14.1% | 24% | 55.2% |  | 60.2%
C=C1C(=O)O[C@@H]2C3C(=C(C)CC[C@@H]12)CC1O[C@]13C (stereo not given in full) | 38.4% [6.75 µM] | 43.8% [6.75 µM] | 83.5% [6.75 µM] | 108% [6.75 µM] | 93.4% [6.75 µM] |  | 99.4% [6.75 µM] | 75.8% [6.75 µM] | 90.4% [6.75 µM] | 98.1% [6.75 µM]
Nc1nc(N)c2c(n1)NC(c1cccc(Nc3ccnc4cc(C(F)(F)F)ccc34)c1)CC(c1ccc3c(c1)OCO3)=N2 (stereo not given) | 1.91% (active) | 17% | 73.4% | 123% | 85.9% |  | 73% | 65.7% | 66.9% | 84.1%
O=C(OCc1ccc2c(Cl)cc(Cl)c(O)c2n1)N1CCN(C(=O)c2cc3ccccc3[nH]2)CC1 | 25.3% | 40.6% | 23.8% | 41.3% | 19.6% | 31.2% | 18.5% | 30.6% |  | 7.03% (active)
